A selection: hits, their analogues and other compounds. The true share with any hit is near 15%.
VP16 counter – Gal4-VP16 reporter inhibition counter-screen; 310,000 tested, 3.5% active; Potency, µM (titrated, usually from 53.6 µM), for the others: at the highest dose activity, negative = inhibition, most hits filed as inhibitors; AID 2546; Drosophila S2 Gal4-VP16 UAS-luciferase, luminescence, 20 h;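 further: Gal4-VP16 expression switched on by copper sulfate through the metallothionein promoter; nearly all actives have a fitted effect of over 50% in size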
TDP1 cell noCPT – qHTS for Inhibitors of human tyrosyl-DNA phosphodiesterase 1 (TDP1): qHTS in cells in absence of CPT. DT40 Tdp1-/- hTDP1 cells, no CPT, ATP luminescence, 48 h. AID 686978, 2013. 420,000 tested, 15% active. Potency, µM (top dose mostly 46.2 µM), without a hit: at the highest dose activity change, negative = growth inhibition, most hits filed as inhibitors; further: nearly all actives have a fitted effect of over 55% in size
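Seeded 400 DT40-hTDP1 cells/well (vehicle DMSO, no 20 nM CPT); pinned compounds; ≥48 hr at 37 °C; CellTiter-Glo luminescence as viability measure.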
RORgamma inh – ROR gamma (mouse) transcription inhibition | Potency, µM (highest dose often 53.6 µM), without a hit: at the highest dose activity change, negative = inhibition, most hits filed as inhibitors | P51450 | Drosophila S2 Gal4-RORgamma UAS-luciferase reporter, 20 h | 310,000 tested, 5.4% active; further: nearly all actives have a fitted effect of over 60% in size
Target sequence (P51450 whole entry, looked up, the tested form may be a part): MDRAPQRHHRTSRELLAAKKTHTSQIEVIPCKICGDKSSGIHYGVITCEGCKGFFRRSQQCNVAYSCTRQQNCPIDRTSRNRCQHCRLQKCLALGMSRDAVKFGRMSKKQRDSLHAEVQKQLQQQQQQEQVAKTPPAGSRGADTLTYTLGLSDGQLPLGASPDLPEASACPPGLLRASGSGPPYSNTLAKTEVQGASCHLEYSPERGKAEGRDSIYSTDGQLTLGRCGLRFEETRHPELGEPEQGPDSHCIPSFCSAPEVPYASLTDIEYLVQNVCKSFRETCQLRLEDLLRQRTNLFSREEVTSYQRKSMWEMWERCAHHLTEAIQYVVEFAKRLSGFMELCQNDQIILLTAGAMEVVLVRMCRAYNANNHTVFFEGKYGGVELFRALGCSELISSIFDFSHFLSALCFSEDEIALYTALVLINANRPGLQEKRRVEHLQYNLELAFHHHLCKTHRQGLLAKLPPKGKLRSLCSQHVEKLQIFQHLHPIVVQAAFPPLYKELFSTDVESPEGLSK
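Luminescence from a UAS-regulated Photinus luciferase reporter in stably transfected Drosophila Schneider cells is measured; decreased signal marks ROR gamma inhibition. Fusion expression is induced by 700 uM copper sulfate for 20 hr.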
TDP1 cell CPT – DT40-hTDP1 cell growth loss with CPT; chicken DT40 Tdp1-/-;hTDP1 cells + 20 nM CPT, ATP luminescence, 48 h; Potency, µM (series often up to 46.2 µM), without a hit: at the highest dose activity change, negative = growth inhibition, hits mostly inhibitors; 420,000 tested, 12% active; AID 686979; further: nearly all actives have a fitted effect of over 55% in size
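Chicken DT40 Tdp1-/- cells stably complemented with human TDP1 were seeded at 400 cells/well in medium containing 20 nM camptothecin, exposed to pin-transferred compounds, and grown at 37 °C for at least 48 hr. Viability was read as ATP luminescence.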
ELG1 repair inh – blocks ELG1-dependent DNA repair in HEK293T cells. HEK293T ELG1-luciferase reporter, luminescence, 16 h; DNA damage induced by 5-fluorouridine. Potency, µM (doses to about 46.1 µM), for the others: at the top dose activity change, negative = inhibition, actives largely listed as inhibitors. 330,000 tested, 2.3% active. AID 504467; further: nearly all actives have a fitted effect of over 55% in size
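Cells (2,000 per well) received 5-fluorouridine plus test compound or DMSO and were incubated 16 hr at 37 °C, 5% CO2. Luciferase activity was read by luminescence 30 min after ONE-Glo addition; signal suppression marked inhibition of damage-induced ELG1 function.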
12-LOX inh – inhibitors of human 12S-lipoxygenase ALOX12. purified 12hLO, xylenol orange hydroperoxide absorbance. Potency, µM (series often up to 108 µM), for the others: top-dose activity change, negative = inhibition, most hits filed as inhibitors. 580,000 tested, 1.1% active. AID 1671190
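Hydroperoxide product was detected by ferrous iron/xylenol orange as the 573 to 405 nm absorbance ratio. Arachidonic acid at 40 uM (final) was turned over for 30 min at room temperature by 150 nM human 12hLO, pH 7.0 Hepes buffer, after 15 min compound preincubation.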
An asterisk follows results filed as active; ? = inconclusive; . = no result shown. The call rests on the fitted dose curve; in most records, active means well fitted curve in the direction sought with a large enough effect; inconclusive means small, poorly fitted or top-dose-only effect, or another doubt; inactive means no such curve, though single readings can be large; an effect the other way counts as inactive or inconclusive. On the % scale 0 is the no-effect control and ±100 the full control effect; potency means the concentration at half of the fitted maximal effect.

SMILES	VP16 counter	TDP1 cell noCPT	RORgamma inh	TDP1 cell CPT	ELG1 repair inh	12-LOX inh
Cc1ccccc1-c1cc(C(=O)O)nn1CC1CC(c2cccc([N+](=O)[O-])c2)=NO1 (centres undefined)	.	-4%	.	12%	7%	-28%
Cc1ccc(NC(=O)c2sc(Cl)nc2-c2ccccc2)cc1C	20%	18µM*	0%	?	-8%	0%
O=S(=O)(c1cccc2c(S(=O)(=O)N3CCCC3)cccc12)N1CCCC1	-7%	16µM*	?	?	?	10%
CC(C)c1ccc(-c2nn(-c3ccccc3)cc2C(=O)NCC2CCCO2)cc1 (centres undefined)	.	?	.	-104%	?	10%
Cc1ccc2c(c1)c1c(n2CC(O)CN2CCCCCC2)CCCC1 (centres undefined)	-5%	15µM*	20%	?	6%	-4%
O=C(NC1CC2CCC1C2)c1ccccc1Cl (centres undefined)	.	.	.	.	.	11%
O=C(Nc1cccc(C(=O)Nc2ccc(Br)cc2)c1)c1ccccc1	1%	12µM*	?	?	?	8%
CC(=O)NCCc1ccccc1	.	.	.	.	.	7%
CCN1CC(c2ccccc2)CC2(CCN(C(=O)c3ccc(C)nc3)CC2)C1 (centres undefined)	.	.	.	.	.	-15%
CCCCCNC(=O)C(C1CC1)n1c(=O)c(-c2ccco2)nc2ccccc21 (centres undefined)	.	13µM*	.	15µM*	.	35µM*
CCOC(=O)C1CCCN(S(=O)(=O)c2cc(-c3nc(-c4ccc(Cl)cc4)no3)sc2C)C1 (centres undefined)	.	.	.	.	.	2%
C(=Nc1cccnc1)c1ccnc2ccccc12	.	1.8µM*	.	2µM*	.	.
CC(=O)/C(C#N)=C1\NC(=O)C(Cc2ccc(C)c(Cl)c2)S1 (centres undefined)	0%	2.1µM*	7%	10µM*	-6%	?
Cc1nnc(NC(=O)c2nc(S(=O)(=O)Cc3ccccc3C)ncc2Cl)s1	0.71µM*	12µM*	3.5µM*	15µM*	21µM*	-14%
CCO[C@H]1OC(C(=O)N2CCCCCCC2)=C[C@@H](c2ccccc2)[C@@H]1CCCO	6%	?	21%	?	-2%	0%
COc1cccc(-c2cnc3c(NC=O)cc(-c4ccccc4)cn23)c1	.	5.2µM*	.	5.2µM*	.	-10%
O=C(Nc1cc(=O)[nH]c(=O)[nH]1)c1cc(Cl)ccc1Cl	-5%	4.1µM*	-1%	3.3µM*	?	0%
Cc1cc2cc(NS(=O)(=O)c3ccccc3F)ccc2[nH]1	.	.	.	.	.	-4%
COc1ccc(NC(=O)C23CC4CC(CC(Cl)(C4)C2)C3)cc1S(=O)(=O)N1CCOCC1	.	?	.	-22%	16µM*	?
CC(C)CN(CC(C)C)C(=O)COC(=O)c1c[nH]c2ccccc12	.	.	.	.	.	1%
S=C(N/N=C/c1ccccc1Br)Nc1ccccc1	.	.	.	.	.	-24%
COc1ccc(CCNC(=O)C2CCN(c3nc(Cl)nc4nc[nH]c34)CC2)cc1OC	.	.	.	.	.	-1%
CC(=O)Nc1sc(C)c(C)c1C(=O)Nc1ccc(C)cc1	13%	-19%	30%	-1%	18%	21%
CCON1C(=O)C(C)(C)N(OCC)C(=O)C1(C)C	4%	12µM*	0%	?	2%	?
Oc1c(CN2CCOCC2)cc(CN2CCOCC2)c(O)c1O	.	?	.	18µM*	.	61%

High-throughput results: PubChem, National Center for Advancing Translational Sciences (NCATS)
